Source: the supplement of paper PMC10933113
Unmarked numbers belong to inactive results.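 How the source made its calls: active = curve rank above 3; inactive = curve rank 0.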

These molecules were tested on KeratinoSens (HaCaT ARE-luciferase) cells (assay: Nrf2/ARE luciferase activation call in qHTS KeratinoSens assay (1 = active, 0 = inactive)).

| SMILES | Nrf2/ARE luciferase activation call |
| --- | --- |
| CC[N+]1(C)CCCC1.O=S(=O)([O-])C(F)(F)F | not active ARE inducer (skin sensitizer alert) |
| CCCC[N+]1(C)CCCCC1.O=S(=O)([O-])C(F)(F)F | not active ARE inducer (skin sensitizer alert) |
| CO[C@@H]1COCC[C@@H]1[NH2+][C@@H]1CC[C@@](C(=O)N2CCc3ncc(C(F)(F)F)cc3C2)(C(C)C)C1.O=C([O-])CCC(=O)O | not active ARE inducer (skin sensitizer alert) |
| CNC[C@H](O)c1ccc(O)c(O)c1.O=C(O)[C@H](O)[C@@H](O)C(=O)O | not active ARE inducer (skin sensitizer alert) |
| CN1CCN(CCCN2c3ccccc3Sc3ccc(Cl)cc32)CC1.O=C(O)/C=C\C(=O)O.O=C(O)/C=C\C(=O)O | not active ARE inducer (skin sensitizer alert) |
| CCOCC(O)COc1ccc(NC(=O)CC[S+](C)C)cc1.Cc1ccc(S(=O)(=O)[O-])cc1 (centres undefined) | not active ARE inducer (skin sensitizer alert) |
| CCCCCCCCn1cc[n+](C)c1.O=S(=O)([O-])C(F)(F)F | not active ARE inducer (skin sensitizer alert) |
| CCN(CCCc1ccccc1)CCCc1ccccc1.O=C(O)CC(O)(CC(=O)O)C(=O)O | not active ARE inducer (skin sensitizer alert) |
| CN(C)CC[C@@H](c1ccc(Br)cc1)c1ccccn1.O=C(O)/C=C\C(=O)O | not active ARE inducer (skin sensitizer alert) |
| CCn1cc[n+](C)c1.O=S(=O)([O-])C(F)(F)F | not active ARE inducer (skin sensitizer alert) |
| Cc1ccc(S(=O)(=O)O)cc1.NC1CCN(c2nc3c(cc2F)c(=O)c(C(=O)O)cn3-c2ccc(F)cc2F)C1 (centres undefined) | not active ARE inducer (skin sensitizer alert) |
| CN(C)CCOC(c1ccc(Cl)cc1)c1ccccn1.O=C(O)/C=C\C(=O)O (centres undefined) | not active ARE inducer (skin sensitizer alert) |
| Cc1occc1C(=O)Nc1ccc(C(=O)N2CCC(F)(F)/C(=C\C(=O)N3CCC(N4CCCCC4)CC3)c3ccccc32)cc1.Cc1occc1C(=O)Nc1ccc(C(=O)N2CCC(F)(F)/C(=C\C(=O)N3CCC(N4CCCCC4)CC3)c3ccccc32)cc1.O=C(O)/C=C/C(=O)O | not active ARE inducer (skin sensitizer alert) |
| CCCC[n+]1cccc(C)c1.O=S(=O)([O-])C(F)(F)F | not active ARE inducer (skin sensitizer alert) |
| CN(CCOc1ccc(CC2SC(=O)NC2=O)cc1)c1ccccn1.O=C(O)/C=C\C(=O)O (centres undefined) | not active ARE inducer (skin sensitizer alert) |
| COc1cc(N)c(Cl)cc1C(=O)NC1CCN(Cc2ccccc2)CC1.O=C(O)/C=C\C(=O)O | not active ARE inducer (skin sensitizer alert) |
| COCCc1ccc(OCC(O)CNC(C)C)cc1.COCCc1ccc(OCC(O)CNC(C)C)cc1.O=C(O)[C@H](O)[C@@H](O)C(=O)O (centres undefined) | not active ARE inducer (skin sensitizer alert) |
| CCN(C(=O)c1cc(C)cc(OC[C@H](C)Nc2ccncc2)c1)C(C)C.Cc1ccc(S(=O)(=O)O)cc1 | not active ARE inducer (skin sensitizer alert) |
| CN1C(C)(C)CCCC1(C)C.O=C(O)[C@@H](O)[C@H](O)C(=O)O | not active ARE inducer (skin sensitizer alert) |
